Screens deposited in PubChem by National Center for Advancing Translational Sciences (NCATS).
Shown is part of a subset that was picked to be rich in hits.
HT1080 IDH1KD tx: HT-1080 IDH1 knockdown cell toxicity (counter line); HT-1080 IDH1 knockdown viability, ATP luminescence, 48 h; Potency, µM (highest dose often 46.1 µM), usual class: cytotoxic; 360,000 tested, 2% active; AID 686971
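% activity derives from luminescence (CellTiter-Glo), normalised to DMSO and no-cell wells. HT-1080-IDH1KD cells, 750/well, had 48 h compound exposure at 37 °C.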
TDP1 cell noCPT: qHTS for Inhibitors of human tyrosyl-DNA phosphodiesterase 1 (TDP1): qHTS in cells in absence of CPT. DT40 Tdp1-/- hTDP1 cells, no CPT, ATP luminescence, 48 h. Potency, µM (highest dose often 46.2 µM), actives largely listed as inhibitors. 420,000 tested, 15% active; also: nearly all actives have a fitted effect of over 55% in size
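No-CPT arm: Tdp1-/-;hTDP1 DT40 cells (400/well) plus compounds, incubated ≥48 hr at 37 °C. Readout CellTiter-Glo luminescence.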
HT1080NT lethal: kills 2HG-producing HT-1080-NT fibrosarcoma cells. Potency, µM (top dose mostly 46.1 µM), usual class: cytotoxic. 360,000 tested, 1.6% active. HT-1080-NT fibrosarcoma viability, CellTiter-Glo ATP luminescence, 48 h;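 also: NT is the 2HG producing partner of a matched IDH1 knockdown line; nearly all actives have a fitted effect of over 55% in size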
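Viability by CellTiter-Glo luminescence after 48 h compound exposure at 37C of HT-1080-NT cells (750/well, RPMI, 5% FBS). % activity scaled between DMSO wells and medium-only wells, then curve-fitted and categorized by curve class.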
TDP1 cell CPT: DT40-hTDP1 cell growth loss with CPT; chicken DT40 Tdp1-/-;hTDP1 cells + 20 nM CPT, ATP luminescence, 48 h; Potency, µM (titrated, usually from 46.2 µM), usual class: inhibitors; 420,000 tested, 12% active; also: nearly all actives have a fitted effect of over 55% in size
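Cell growth measured by CellTiter-Glo luminescence after a minimum 48 h, 37 C compound exposure with 20 nM CPT in Tdp1-knockout DT40 cells stably expressing hTDP1, seeded 400/well; qHTS titration format.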
ALOX12 inh: ALOX12 (human) lipoxygenase inhibition | P18054 | purified 12hLO, xylenol orange hydroperoxide absorbance | Potency, µM (top dose mostly 108 µM), usual class: inhibitors | 580,000 tested, 1.1% active | AID 1671190
Target sequence (P18054 whole entry, looked up): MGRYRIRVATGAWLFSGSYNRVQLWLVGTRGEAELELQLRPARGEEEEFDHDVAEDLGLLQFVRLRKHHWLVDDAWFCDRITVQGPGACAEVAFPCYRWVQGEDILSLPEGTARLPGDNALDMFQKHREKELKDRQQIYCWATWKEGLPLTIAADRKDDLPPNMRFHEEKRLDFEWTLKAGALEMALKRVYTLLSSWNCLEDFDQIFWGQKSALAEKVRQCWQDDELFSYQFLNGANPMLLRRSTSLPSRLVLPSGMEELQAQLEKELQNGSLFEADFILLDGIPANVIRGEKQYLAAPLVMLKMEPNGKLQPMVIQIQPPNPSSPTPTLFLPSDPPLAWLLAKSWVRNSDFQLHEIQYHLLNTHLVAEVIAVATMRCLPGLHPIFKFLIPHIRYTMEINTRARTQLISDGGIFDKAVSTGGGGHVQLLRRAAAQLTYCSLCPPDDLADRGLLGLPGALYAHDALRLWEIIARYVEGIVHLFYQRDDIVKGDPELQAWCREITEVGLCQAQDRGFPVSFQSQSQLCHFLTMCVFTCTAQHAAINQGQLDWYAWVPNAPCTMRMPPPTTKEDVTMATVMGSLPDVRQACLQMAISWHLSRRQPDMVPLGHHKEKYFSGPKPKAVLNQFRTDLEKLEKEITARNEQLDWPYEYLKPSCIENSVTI
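Purified human 12hLO at 150 nM in 25 mM Hepes, 0.01% Triton X-100, pH 7.0, preincubated 15 min at room temperature with compound. Reaction started with 40 uM arachidonic acid, 30 min at room temperature. Hydroperoxide measured by Fe-xylenol orange, 573/405 nm absorbance ratio.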
IL-1B inflam inh: inhibitors of inflammasome signaling (IL-1 beta secretion). THP-1 LPS/ATP IL-1B secretion, AlphaLISA, 16 h; stronger effect = lower value. activity change, % at 57.5 µM. 360,000 tested, 4.7% active; in the data active = activity change below about -50%; inconclusive = mostly about -30% to -49%
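THP-1 cells pretreated 1 hr with compounds (up to 57.5 uM final), then stimulated with LPS (250 ng/mL final) plus ATP (1.25 mM final); secreted IL-1B measured by AlphaLISA after 16 hr, decreased signal indicating inhibition.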
A number is an active result; 0 = inactive; ? = inconclusive; - = no result shown. Unless noted, calls follow the shape of the dose curve; as a rule, active = well fitted curve in the direction sought with a large enough effect; inconclusive = small, poorly fitted or top-dose-only effect, or another doubt; inactive = no such curve, though single readings can be large; an effect the other way counts as inactive or inconclusive.

SMILES | HT1080 IDH1KD tx | TDP1 cell noCPT | HT1080NT lethal | TDP1 cell CPT | ALOX12 inh | IL-1B inflam inh
O=C(c1ccc2c(c1)N(Cc1cccc(Cl)c1)C(=O)c1ccccc1S2)N1CCOCC1 | - | ? | - | 18µM | 0 | -
CCCOc1cccc(C2C(C(=O)c3ccc(C)o3)=C(O)C(=O)N2c2nc(C)c(C(C)=O)s2)c1 (stereo not given) | 0 | 23µM | 0 | ? | 1.3µM | 0
CC1CC(=O)Nc2ccccc2N1C(=O)CSc1ccc2ccccc2n1 (stereo not given) | 0 | ? | 0 | 16µM | 0 | 0
O=C(CN1CCCCCC1)NC(c1ccccc1)c1ccccc1 | 0 | ? | 0 | 0 | ? | 0
Cc1ccc(CN2c3ccccc3S(=O)(=O)c3ccccc32)cc1 | - | ? | - | 25.9µM | 0 | -
CC(C)(C)c1ccc(NC(=O)N2CCCN(c3c(Cl)cncc3Cl)CC2)cc1 | 0 | 7.31µM | ? | 16.4µM | 0 | -64.6
CCOc1ccc(NC(=S)N=Nc2c(O)[nH]c3ccccc23)cc1 | ? | 7.3µM | ? | 9.2µM | 0 | 0
COc1ccc(C)cc1NC(=O)C(=O)c1cn(CC(=O)N2CCCC2)c2ccccc12 | 0 | 18µM | 0 | ? | 0 | 0
CCOC(=O)c1ccc(NC(=O)c2c(NCc3ccc(OC)c(OC)c3OC)sc3c2CCC(C)C3)cc1 (stereo not given) | - | 25.9µM | - | ? | ? | -
COc1ccc(CC(=O)N2CCOC[C@H](Oc3ccccc3)C2)cc1 | - | - | - | - | 0 | -
O=C1[C@@H]2Cc3c([nH]c4ccccc34)C(c3ccccc3)N2C(=O)CN1CCO (stereo not given in full) | 0 | 0 | 0 | 0 | 0 | 0
CCCC(=O)N(Cc1cc(=O)[nH]c2ccccc12)c1ccc(OC)cc1 | 0 | 0 | 0 | 0 | ? | 0
CC(C)c1ccc(/C=C/C(=O)Nc2nc3ccc([N+](=O)[O-])cc3s2)cc1 | 0 | 0 | 0 | 0 | 0 | 0
OC1CCN(Cc2nc(-c3ccc(Cl)cc3)no2)CC1 | - | - | - | - | 0 | -
CCN(CC)S(=O)(=O)c1ccc(C)c(NC(=S)N2CCN(c3ccccn3)CC2)c1 | 0 | 15µM | 0 | 18µM | 0 | -73
CNC(=O)N1CCc2nc(N3CCN(C)CC3)[nH]c(=O)c2CC1 | - | - | - | - | 0 | -
C#CCSc1nc(-c2ccccc2)cc(-c2ccccc2)c1C#N | - | ? | - | ? | 0 | -
CSCC(=O)NC(=O)NCc1ccco1 | - | - | - | - | 0 | -
O=Cc1cn(CC(=O)Nc2ccc(F)cc2)c2ccccc12 | 0 | 9.2µM | 0 | ? | ? | 0
COc1ccc(C2c3c(n(C)c4ccccc34)C(=O)N2CC(=O)Nc2cccc(Cl)c2C)cc1 (stereo not given) | - | ? | - | ? | 0 | -
CSc1ccc(C)c(C(=O)NC2CCCCCCC2)c1 | - | - | - | - | 0 | -
NC(c1ccccc1)c1csc(NC(=O)Nc2ccccc2Oc2ccccc2)n1 (stereo not given) | ? | 15µM | ? | ? | ? | 0
CC(C)NC(=O)CN1CCN(C(c2ccnc3ccccc23)c2nnnn2-c2ccc3c(c2)OCCO3)CC1 (stereo not given) | 0 | 0 | 0 | 0 | 0 | 0
CC1CC(C)CN(C(=O)c2ccc(-c3ccc([N+](=O)[O-])cc3)o2)C1 (stereo not given) | 0 | 16µM | 0 | 16µM | ? | ?
O=C(CN1C(=O)C2C3C=CC(C3)C2C1=O)OCC(=O)c1ccc([N+](=O)[O-])cc1 (stereo not given) | 0 | ? | 0 | ? | 0 | -69
SMILES | HT1080 IDH1KD tx | TDP1 cell noCPT | HT1080NT lethal | TDP1 cell CPT | ALOX12 inh | IL-1B inflam inh
COc1ccc(N(Cc2cc3cc(OC)ccc3[nH]c2=O)C(=O)c2cccc(Cl)c2)cc1 | - | ? | - | ? | 0 | -
Cc1cccc(/C=C/c2nc3ccccc3c(=O)[nH]2)c1 | ? | 15µM | ? | 21µM | 0 | 0
CCN(CC)S(=O)(=O)c1ccc(S(=O)(=O)N2CCCC(C(=O)NC3CC3)C2)cc1 (stereo not given) | 0 | 5.8µM | 0 | 1.3µM | 0 | 0
C#CC(c1ccccc1)(c1ccccc1)n1ccnc1 | 0 | 23µM | 0 | ? | 0 | 0
COC(=O)c1ccccc1S(=O)(=O)N1CCC(C(=O)NCCc2ccco2)CC1 | - | - | - | - | 0 | -
CC(NNC(=S)N1CCCCCC1)c1ccc2ccccc2n1 (stereo not given) | ? | 0.0082µM | 23.1µM | 0.0082µM | ? | 0
